PLK1 PBD inh – qHTS for Inhibitors of PLK1-PDB (polo-like kinase 1 - polo-box domain): Primary Screen | Serine/threonine-protein kinase PLK1 (Homo sapiens), P53350 | Plk1 PBD binding of FITC phosphopeptide, fluorescence polarization | Potency, µM, actives largely listed as inhibitors | 2.8% of 360,000 active; further: series mostly up to about 57 µM; nearly all actives have a fitted effect of over 65% in size
Target sequence (P53350 whole entry, looked up, the tested form may be a part): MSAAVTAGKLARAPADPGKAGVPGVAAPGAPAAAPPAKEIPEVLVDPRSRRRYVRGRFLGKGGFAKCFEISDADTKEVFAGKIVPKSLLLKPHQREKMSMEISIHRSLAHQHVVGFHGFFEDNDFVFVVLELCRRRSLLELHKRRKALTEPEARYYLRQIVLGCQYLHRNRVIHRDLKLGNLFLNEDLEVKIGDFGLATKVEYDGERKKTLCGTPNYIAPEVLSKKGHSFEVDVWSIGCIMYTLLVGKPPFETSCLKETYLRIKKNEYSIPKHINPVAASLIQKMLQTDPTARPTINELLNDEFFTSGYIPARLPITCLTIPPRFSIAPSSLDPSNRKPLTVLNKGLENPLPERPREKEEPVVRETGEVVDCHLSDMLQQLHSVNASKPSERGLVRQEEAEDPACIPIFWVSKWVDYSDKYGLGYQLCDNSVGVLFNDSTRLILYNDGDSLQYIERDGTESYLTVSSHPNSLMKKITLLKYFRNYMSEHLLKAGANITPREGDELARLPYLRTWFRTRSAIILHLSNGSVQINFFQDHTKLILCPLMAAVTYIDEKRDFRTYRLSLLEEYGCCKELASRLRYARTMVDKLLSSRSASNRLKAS
VDR inh – Inhibitors of the vitamin D receptor (VDR): qHTS. Vitamin D3 receptor (Homo sapiens), P11473. VDR-SRC2-3 peptide fluorescence polarization, 2 h. Potency, µM, usual class: inhibitors. 0.93% of 400,000 active. AID 504847, 2011
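The screen uses fluorescence polarization to detect compounds that interfere with recruitment of the SRC2-3 coactivator peptide to VDR; plates are read after 2 h at room temperature.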
Sfp PPTase inh – qHTS Assay for Inhibitors of Bacillus subtilis Sfp phosphopantetheinyl transferase (PPTase); 4'-phosphopantetheinyl transferase ffp (Bacillus subtilis), Q9F4F7; Biochemical Sfp PPTase activity, qHTS; Potency, µM, actives largely listed as inhibitors; 3.5% of 310,000 active; AID 1490, 2009;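 further: the enzyme is Sfp with the accession as filed and its product quenches rhodamine fluorescence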
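Fluorescence-quenching assay: 15 nM Sfp-PPTase preincubated 15 min at room temperature with compound, then 5 uM rhodamine-CoA and 12.5 uM BHQ-2-labelled YbbR peptide added. Fluorescence (ex 525/em 598 nm) read at start and after 30 min; difference gives rate.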
ALOX12 inh – Primary qHTS assay for inhibitors of human arachidonate 12S-lipoxygenase (ALOX12): Round 2; Potency, µM (titrated, usually from 108 µM), hits mostly inhibitors; 1.1% of 580,000 active; purified 12hLO, xylenol orange hydroperoxide absorbance
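Purified human 12hLO at 150 nM in 25 mM Hepes, 0.01% Triton X-100, pH 7.0, preincubated 15 min at room temperature with compound. Reaction started with 40 uM arachidonic acid, 30 min at room temperature. Hydroperoxide measured by Fe-xylenol orange, 573/405 nm absorbance ratio.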
Large screens that a line does not name were inactive; ! = not active in a repeat. A selection: hits, their analogues and other compounds. The true share with any hit is near 4.2%. The call rests on the fitted dose curve; in most records, active means well fitted curve in the direction sought with a large enough effect; inconclusive means small, poorly fitted or top-dose-only effect, or another doubt; inactive means no such curve, though single readings can be large; an effect the other way counts as inactive or inconclusive.

NC(=O)c1c(NC(=O)c2ccc(F)cc2)sc2c1CCC2	ALOX12 inh 18µM
CN(c1ccccc1)c1ccc(/C=C(\CCC(=O)O)c2nc3ccccc3s2)cc1[N+](=O)[O-]	PLK1 PBD inh 23.8µM, ALOX12 inh inconclusive
COc1ccc(N=Cc2ccc(CNS(=O)(=O)c3ccc(Cl)cc3)o2)cc1	none
CN1C(=O)Cc2cc(-c3csc(-c4ccc(F)cc4)n3)ccc21	none (no result: PLK1 PBD inh, VDR inh, Sfp PPTase inh)
CC(=O)Oc1ccc(/C=C2\N=C(C3CCCCC3)OC2=O)cc1	VDR inh 79µM
COC(=O)c1c(-c2ccco2)csc1NC(=O)C1CC=CCC1C(=O)O (stereo not given)	Sfp PPTase inh 13µM, ALOX12 inh inconclusive
Cc1cc(C)c(Nc2cc(S(=O)(=O)O)c(N)c3c2C(=O)c2ccccc2C3=O)c(C)c1	PLK1 PBD inh 23.8µM, VDR inh inconclusive, Sfp PPTase inh 50.1µM, ALOX12 inh inconclusive
CN(C)c1ccc(C(=C2C=CC(=[N+](C)C)C=C2)c2ccccc2)cc1	VDR inh inconclusive, Sfp PPTase inh 50µM, ALOX12 inh 0.32µM (no result: PLK1 PBD inh)
COc1ccc(C2/C(=C(/O)c3ccc(C)cc3)C(=O)C(=O)N2c2ccccn2)cc1 (stereo not given)	ALOX12 inh inconclusive
CC(=O)c1coc2c1cc(O)c1ccccc12	none
CC1=C(CC/C(C)=N/NC(N)=S)C(C)(C)CCC1	PLK1 PBD inh inconclusive, VDR inh inconclusive, Sfp PPTase inh 44.7µM, ALOX12 inh inconclusive
COc1ccc2cc(S(=O)(=O)NCc3cccnc3)ccc2c1	none
O=c1[nH]c(=S)[nH]c2c1C(c1ccc(Br)cc1)c1c([nH]c(=S)[nH]c1=O)O2	PLK1 PBD inh 5.97µM, VDR inh 89.1µM, Sfp PPTase inh 44.7µM, ALOX12 inh 5.01µM
CSc1cccc(NC(=O)/C=C/c2ccccc2)c1	none
CC(C)n1ncc2cc(NC(=O)c3cccc(S(=O)(=O)N4CCCC4)c3)cnc21	none (no result: PLK1 PBD inh, VDR inh, Sfp PPTase inh)
Cn1cc(CN2C[C@@H]3C[C@H]2C(=O)N(CC2CC2)c2ccccc2O3)c2ccccc21	none (no result: PLK1 PBD inh, VDR inh, Sfp PPTase inh)
CC(C(=O)Nc1ccccc1)n1nnc2sc3c(c2c1=O)CCCC3 (stereo not given)	none (no result: PLK1 PBD inh, Sfp PPTase inh)
CC(=O)Nc1ccc(S[C@@H](CCN2CC[C@H](C(C)(C)C)CCC2=O)c2ccccc2)cc1	PLK1 PBD inh 8.44µM, VDR inh inconclusive (no result: Sfp PPTase inh)
COc1ccccc1C1CC(c2ccc(Cl)cc2)Nc2ncnn21 (stereo not given)	PLK1 PBD inh 27µM
Cc1ccc(C(=O)NNC(=O)CSc2nnc(CNc3ccc(F)cc3)n2C)cc1	none (no result: PLK1 PBD inh, VDR inh)
CCN(/C=N/c1sc2c(c1C#N)CCCCC2)CC	ALOX12 inh 44.7µM
COc1ccc(-c2[nH][nH]c(=O)c2NC(=O)c2ccccn2)cc1	ALOX12 inh inconclusive (no result: VDR inh, Sfp PPTase inh)
Cn1nnnc1Sc1ncnc2scc(-c3cccc4c3sc3ccccc34)c12	none (no result: PLK1 PBD inh, Sfp PPTase inh)
CC(=O)OC(=C(OC(C)=O)c1ccccc1)c1ccccc1	none (no result: Sfp PPTase inh)
CCc1c(C)sc(NC(=O)CC#N)c1C#N	PLK1 PBD inh inconclusive, Sfp PPTase inh 31.6µM, ALOX12 inh inconclusive
CC(/C=N/n1c(-c2ccco2)n[nH]c1=S)=C\c1ccco1	Sfp PPTase inh 45µM, ALOX12 inh inconclusive
Cc1c(Cl)cccc1NC(=S)NCCC(c1ccccc1)c1ccccc1	ALOX12 inh 25µM
CC(C)Oc1ccc(C(CCNCc2ccc(O)cc2)c2ccccc2)cc1 (stereo not given)	ALOX12 inh 40µM
CCOc1ccc(/C=N/n2c(COc3ccccc3)n[nH]c2=S)cc1OC	PLK1 PBD inh inconclusive, Sfp PPTase inh 56.2µM
CN1CCN(C(=O)CCS(=O)(=O)c2ccccc2)CC(O)C1 (stereo not given)	none (no result: PLK1 PBD inh, VDR inh, Sfp PPTase inh)
Cc1ccc(Cn2c(SCC(C)C)nc3c2c(=O)[nH]c(=O)n3C)cc1	PLK1 PBD inh 24µM, Sfp PPTase inh 35µM, ALOX12 inh inconclusive
CCCS(=O)(=O)NC(=O)C1(C)CCN(C(=O)c2ccc(F)cc2Cl)C1 (stereo not given)	none (no result: VDR inh, Sfp PPTase inh, ALOX12 inh)
CCN1CCN(Cc2ccc(NC(=O)c3ccc(C)c(NC(=O)C(=O)c4c[nH]c5ccccc45)c3)cc2C(F)(F)F)CC1	Sfp PPTase inh 50.1µM, ALOX12 inh inconclusive
Cc1cccc(NC(=O)CSCc2nc(-c3ccccc3)oc2C)c1	none (no result: PLK1 PBD inh, VDR inh, Sfp PPTase inh)
Cc1nn2c(nc1=O)NNC2(C)C(C)(C)C (stereo not given)	Sfp PPTase inh 35.5µM
O=C(NCCN1CCOCC1)c1cc(S(=O)(=O)Nc2ccccc2F)c(Cl)cc1Cl	PLK1 PBD inh 34µM, ALOX12 inh inconclusive
COc1ccc(NS(=O)(=O)c2cccc(C(=O)Nc3ccccc3C(=O)O)c2)cc1	ALOX12 inh inconclusive
CN(C)CCCN=c1cc(-c2ccccc2)oc2ccc(Cl)cc12	ALOX12 inh 35.5µM
CC(C)CCNC(=O)c1onc(CSc2ccccn2)c1C(=O)NCCC(C)C	PLK1 PBD inh 27µM, VDR inh inconclusive (no result: Sfp PPTase inh)
CN1CCN(C(=O)c2cccnc2-c2nc3ccccc3s2)CC1	ALOX12 inh 31.6µM (no result: PLK1 PBD inh, VDR inh, Sfp PPTase inh)
CCOC(=O)C1CCCN(Cc2nc(N)nc(Nc3ccc(OC)cc3)n2)C1 (stereo not given)	PLK1 PBD inh 27µM
COc1cccc(/C=C(\C#N)C(=O)NC2CCS(=O)(=O)C2)c1 (stereo not given)	none
CCOC(=O)c1cnc(SSc2ncc(C(=O)OCC)c(N)n2)nc1N	PLK1 PBD inh 1.06µM, VDR inh inconclusive, Sfp PPTase inh 7.94µM, ALOX12 inh inconclusive
O=C(CSc1nnnn1Cc1ccccc1)Nc1ccccc1	none
COC(=O)CCC(=O)Nc1ccc(S(=O)(=O)N2CCc3ccccc32)cc1	none
Cc1occc1C(=O)NN1C(=O)C2C3CCC(O3)C2C1=O (stereo not given)	none
CCCNc1c(NS(=O)(=O)c2ccc3c(c2)oc(=O)n3C)c(=O)oc2ccccc12	none (no result: PLK1 PBD inh, VDR inh, Sfp PPTase inh)
COc1ccc(C(=O)CCS(=O)(=O)c2ccc(C)cc2)cc1	PLK1 PBD inh 11µM, VDR inh inconclusive
CCn1c(Cn2nnc(-c3ccccc3)n2)nnc1SCC(=O)Nc1cccc(C)c1C	none
Cc1ccc(NCc2nnc(SCC(N)=O)n2CC2CCCO2)c(C)c1 (stereo not given)	PLK1 PBD inh 30µM
C/C(=N\Nc1ccc(C(=O)O)cc1)c1ccc(Br)cc1	ALOX12 inh inconclusive
O=C1NCCCC2c3c(cc(Br)c(O)c3Br)OC12N1CCOCC1 (stereo not given)	PLK1 PBD inh inconclusive, Sfp PPTase inh inconclusive, ALOX12 inh inconclusive
CN1CCC(N2CCN(S(=O)(=O)Cc3ccccc3)CC2)C1=O (stereo not given)	none (no result: PLK1 PBD inh, VDR inh, Sfp PPTase inh)
CCOC(=O)c1csc(NC(=O)CSc2nnnn2-c2ccc3c(c2)OCCO3)n1	none
O=C(Nc1ccc(S(=O)(=O)Nc2cnc3ccccc3n2)cc1)c1ccc(Cl)c([N+](=O)[O-])c1	PLK1 PBD inh 42µM, VDR inh inconclusive
CCOC(=O)COc1coc(CN2CCN(c3cccc(Cl)c3)CC2)cc1=O	none
CN(CC(=O)Nc1ccc(Cl)cc1)Cc1cc(=O)n2ccsc2n1	PLK1 PBD inh 30µM

From PubChem
